The whole screen tested about 5,500 compounds, of which about 2,000 (36%) were called active. Roughly 18% stayed inconclusive and do not appear here. Cut-off read from the data, not from the text of the source: active = normalized growth mostly below about 0.91 (no sharp cut-off); inconclusive = no clear call, values can overlap the other calls; inactive = mostly above about 0.92. The list shows a part of the results.
Experiment: chemical genetic growth profiling, strain panel (AID 1159580);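 note: tested at 20 µM; growth read once vehicle control cultures reached saturation at 30 °C; 1 = growth at the plate median or of vehicle wells; lower values mean less growth of the strain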
Conditions: S. cerevisiae deletion strains, growth OD

Measured: normalized growth

CC(=O)OCC(=O)[C@@]1(O)CC[C@H]2[C@@H]3CCC4=CC(=O)CC[C@]4(C)[C@H]3C(=O)C[C@@]21C
inactive: locus YAL040C, strain CLN3, hits give low values 0.998 | locus YER002W, strain NOP16, hits give low values 0.991 | locus YGR078C, strain PAC10, hits give low values 1 | locus YNL175C, strain NOP13, hits give low values 0.985 | locus YNL197C, strain WHI3, hits give low values 0.982 | locus YNL224C, strain SQS1, hits give low values 1.01 | locus YOR083W, strain WHI5 (second series), hits give low values 0.976
